Laboratory results from PubChem BioAssay (Tox21).
Records with an inconclusive call do not appear. Calls of active or inactive are those of the source. Unless noted, calls follow the shape of the dose curve; as a rule, active = well fitted curve in the direction sought with a large enough effect in the repeat runs; inconclusive = weak or mixed curves; inactive = no such curve, though single readings can be large; an effect the other way counts as inactive or inconclusive.

Columns and labels:
[1] = target: Peroxisome proliferator-activated receptor gamma (Homo sapiens) (UniProt P37231); assay: qHTS assay to identify small molecule agonists of the peroxisome proliferator-activated receptor gamma (PPARg) signaling pathway (AID 743094; active = well fitted activation curve with a large enough effect in the signal ratio in the repeat runs, not every such curve was filed as active; the % refers to the signal ratio)
Sequence of Peroxisome proliferator-activated receptor gamma (Homo sapiens) (P37231 whole entry, looked up): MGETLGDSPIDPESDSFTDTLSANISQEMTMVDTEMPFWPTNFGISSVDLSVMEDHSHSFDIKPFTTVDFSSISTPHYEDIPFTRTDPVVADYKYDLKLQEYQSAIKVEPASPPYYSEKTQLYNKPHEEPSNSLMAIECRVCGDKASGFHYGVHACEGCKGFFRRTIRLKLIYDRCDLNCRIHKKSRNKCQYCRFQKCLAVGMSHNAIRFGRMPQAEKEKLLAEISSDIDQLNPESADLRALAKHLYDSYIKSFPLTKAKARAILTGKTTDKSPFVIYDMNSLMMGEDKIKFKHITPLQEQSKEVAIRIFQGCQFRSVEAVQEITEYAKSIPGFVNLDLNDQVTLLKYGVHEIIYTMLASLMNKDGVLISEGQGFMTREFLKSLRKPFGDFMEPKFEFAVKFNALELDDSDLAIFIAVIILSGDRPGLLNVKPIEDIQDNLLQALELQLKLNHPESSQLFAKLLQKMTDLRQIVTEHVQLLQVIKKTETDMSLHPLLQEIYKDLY
Procedure, shortened: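 Cell-based bla reporter, HEK293H background, PPARg-driven UAS. Pre-incubation 5 h, 37C, 5% CO2. Compound 17 h, 37C. Substrate 1 h RT; fluorescence.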

[2] = qHTS assay to identify small molecule antagonists of the peroxisome proliferator-activated receptor gamma (PPARg) signaling pathway - cell viability counter screen (AID 743194); also: nearly all actives have a fitted effect of over 55% in size
Procedure, shortened: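 Cytotoxicity counter screen in PPARg-bla HEK293H cells, same wells as reporter assay. Compounds plus 50 nM rosiglitazone (final) for 17 h at 37 C, then viability read by CellTiter-Glo luminescence.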

[3] = qHTS assay for small molecule agonists of the antioxidant response element (ARE) signaling pathway - cell viability counter screen (AID 743203; calls by dose curve; also: nearly all actives have a fitted effect of over 55% in size)
Procedure, shortened: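 Measured in the same wells as the beta-lactamase ARE reporter, this read-out is CellTiter-Glo luminescence from HepG2 ARE-bla cells given compounds for 16 hrs.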

[4] = qHTS assay for small molecule activators of the heat shock response signaling pathway - cell viability counter screen (AID 743209); also: nearly all actives have a fitted effect of over 50% in size
Procedure, shortened: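 Same-well multiplex: after 2.5 h room-temperature incubation with LiveBLAzer B/G substrate and fluorescence reading, CellTiter-Glo reagent was added to HSE-bla HeLa cells that had received compound for 5 h at 37 C; luminescence read after 30 min.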

[5] = qHTS assay for small molecule activators of the heat shock response signaling pathway (AID 743210; active = well fitted activation curve with a large enough effect in the signal ratio in the repeat runs, with a control signal flat, not every such curve was filed as active; the % refers to the signal ratio; also: potency is read from the fitted curve at half-maximal effect;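 as to activation: HeLa cells with beta-lactamase reporter driven by heat shock elements; series mostly up to about 63 µM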)
Procedure, shortened: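 Following overnight attachment, HSE-bla HeLa cells received test compounds for 5 h at 37 C; beta-lactamase activity was then detected via FRET substrate fluorescence.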

[6] = qHTS assay to identify small molecule agonists of the peroxisome proliferator-activated receptor delta (PPARd) signaling pathway - cell viability counter screen (AID 743211); also: nearly all actives have a fitted effect of over 55% in size
Procedure, shortened: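 Multiplexed format: after the 2 h room-temperature LiveBLAzer B/G FRET step, CellTiter-Glo was added to the same wells. Luminescence after 30 min gave cell viability; compound exposure was 17 h at 37C.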

[7] = target: Peroxisome proliferator-activated receptor delta (Homo sapiens) (UniProt Q03181); assay: qHTS assay to identify small molecule agonists of the peroxisome proliferator-activated receptor delta (PPARd) signaling pathway (AID 743212; calls by dose curve)
Sequence of Peroxisome proliferator-activated receptor delta (Homo sapiens) (Q03181 whole entry, looked up): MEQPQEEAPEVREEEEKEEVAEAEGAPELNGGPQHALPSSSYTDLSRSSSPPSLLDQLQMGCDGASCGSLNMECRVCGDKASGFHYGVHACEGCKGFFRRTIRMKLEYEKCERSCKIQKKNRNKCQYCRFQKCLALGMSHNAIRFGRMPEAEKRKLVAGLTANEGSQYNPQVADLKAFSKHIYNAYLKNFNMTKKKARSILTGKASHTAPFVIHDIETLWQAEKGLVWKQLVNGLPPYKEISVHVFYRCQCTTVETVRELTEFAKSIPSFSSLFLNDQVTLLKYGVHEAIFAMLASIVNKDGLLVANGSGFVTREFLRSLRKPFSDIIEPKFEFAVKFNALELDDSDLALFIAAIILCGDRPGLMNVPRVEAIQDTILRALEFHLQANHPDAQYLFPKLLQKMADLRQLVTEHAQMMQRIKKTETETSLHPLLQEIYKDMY
Procedure, shortened: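 Tox21 library screened in GeneBLAzer PPARd UAS-bla HEK293H cells. After compound treatment at 37 C, a FRET-based beta-lactamase substrate was applied for 2 h and fluorescence recorded.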

[8] = qHTS assay to identify small molecule antagonists of the peroxisome proliferator-activated receptor delta (PPARd) signaling pathway - cell viability counter screen (AID 743213); also: nearly all actives have a fitted effect of over 50% in size
Procedure, shortened: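 Cytotoxicity counter screen: CellTiter-Glo luminescence read 30 min after addition, in the same wells as the reporter assay. There, PPARd UAS-bla HEK293H cells (3000/well) were treated 17 h at 37 C with compound and 300 nM L165041.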

[9] = target: Peroxisome proliferator-activated receptor delta (Homo sapiens) (UniProt Q03181); assay: qHTS assay to identify small molecule antagonists of the peroxisome proliferator-activated receptor delta (PPARd) signaling pathway (AID 743215; active = well fitted inhibition curve with a large enough effect in the signal ratio in the repeat runs, not every such curve was filed as active; the % refers to the signal ratio;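 also: cells stimulated with agonist L165041 at 300 nM final during compound exposure; series mostly up to about 62 µM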)
Procedure, shortened: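 Fluorescence from cleaved LiveBLAzer B/G FRET substrate (2 h, room temperature) reports PPARd-driven beta-lactamase in HEK293H UAS-bla cells. Cells had been treated 17 h at 37 C with compound plus 300 nM final L165041.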

[10] = target: Bile acid receptor (Homo sapiens) (UniProt Q96RI1); assay: qHTS assay to identify small molecule antagonists of the farnesoid-X-receptor (FXR) signaling pathway (AID 743217; active = well fitted inhibition curve with a large enough effect in the signal ratio in the repeat runs, not every such curve was filed as active; the % refers to the signal ratio)
Sequence of Bile acid receptor (Homo sapiens) (Q96RI1 whole entry, looked up): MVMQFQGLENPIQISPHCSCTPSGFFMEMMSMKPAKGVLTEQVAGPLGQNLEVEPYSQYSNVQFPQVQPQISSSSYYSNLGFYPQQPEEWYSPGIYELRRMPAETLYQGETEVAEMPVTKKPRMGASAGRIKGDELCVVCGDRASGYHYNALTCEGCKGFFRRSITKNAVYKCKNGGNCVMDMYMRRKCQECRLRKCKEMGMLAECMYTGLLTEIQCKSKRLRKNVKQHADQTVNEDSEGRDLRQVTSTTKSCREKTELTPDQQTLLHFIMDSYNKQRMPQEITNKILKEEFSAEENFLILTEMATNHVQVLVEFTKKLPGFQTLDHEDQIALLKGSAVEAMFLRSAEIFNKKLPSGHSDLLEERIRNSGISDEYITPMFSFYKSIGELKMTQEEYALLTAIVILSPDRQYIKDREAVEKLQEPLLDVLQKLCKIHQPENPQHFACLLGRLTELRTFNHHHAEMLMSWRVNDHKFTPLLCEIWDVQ
Procedure, shortened: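 FRET fluorescence after 2 h room-temperature LiveBLAzer loading gives the readout. Prior step: FXR-bla HEK 293T cells, seeded and incubated 5 h, received test compounds plus 50 uM final CDCA for 16 h at 37 °C.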

[11] = qHTS assay to identify small molecule agonists of the farnesoid-X-receptor (FXR) signaling pathway - cell viability counter screen (AID 743218); also: nearly all actives have a fitted effect of over 45% in size
Procedure, shortened: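 Readout: CellTiter-Glo luminescence, 30 min RT, multiplexed after the FXR-bla FRET reading. HEK 293T FXR-UAS-bla cells received compound 5 h post-plating and were incubated 16 h at 37 C.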

[12] = target: Bile acid receptor (Homo sapiens) (UniProt Q96RI1); assay: qHTS assay to identify small molecule agonists of the farnesoid-X-receptor (FXR) signaling pathway (AID 743220; active = well fitted activation curve with a large enough effect in the signal ratio in the repeat runs, not every such curve was filed as active; the % refers to the signal ratio)
Procedure, shortened: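 FXR-UAS-bla HEK 293T cells carrying a UAS-driven beta-lactamase reporter were plated for 5 h at 37C/5% CO2, then exposed to DMSO-dissolved Tox21 10K compounds for 16 h at 37C. A LiveBLAzer B/G FRET substrate was loaded for 2 h at room temperature before fluorescence reading.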

[13] = qHTS assay to identify small molecule antagonists of the farnesoid-X-receptor (FXR) signaling pathway - cell viability counter screen (AID 743221; active = well fitted cell-killing curve with a large enough effect in the repeat runs, not every such curve was filed as active; also: nearly all actives have a fitted effect of over 50% in size)
Procedure, shortened: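 CellTiter-Glo, 30 min RT, luminescence; same wells as the LiveBLAzer FRET read. Cells: FXR-UAS-bla HEK 293T. Treatment: compound with chenodeoxycholic acid 50 uM final, 16 h at 37 C.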

[14] = target: Vitamin D3 receptor (Homo sapiens) (UniProt P11473); assay: qHTS assay to identify small molecule agonists of the vitamin D receptor (VDR) signaling pathway (AID 743222; calls by dose curve)
Sequence of Vitamin D3 receptor (Homo sapiens) (P11473 whole entry, looked up): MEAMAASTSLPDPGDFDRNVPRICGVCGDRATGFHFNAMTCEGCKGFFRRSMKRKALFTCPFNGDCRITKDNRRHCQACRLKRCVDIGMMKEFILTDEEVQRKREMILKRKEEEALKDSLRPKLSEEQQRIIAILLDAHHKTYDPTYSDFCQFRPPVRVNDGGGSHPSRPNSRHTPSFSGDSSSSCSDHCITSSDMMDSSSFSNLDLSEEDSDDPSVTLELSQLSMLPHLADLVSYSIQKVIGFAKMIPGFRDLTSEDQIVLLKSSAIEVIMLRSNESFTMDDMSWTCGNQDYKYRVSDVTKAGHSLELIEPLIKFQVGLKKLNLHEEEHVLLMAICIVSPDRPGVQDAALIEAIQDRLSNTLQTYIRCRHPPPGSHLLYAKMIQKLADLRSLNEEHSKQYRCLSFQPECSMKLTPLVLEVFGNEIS
Procedure, shortened: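 Following 4 h attachment at 37C, VDR-bla cells (2,000 per well) received DMSO-dissolved compounds or controls. After 16 h incubation, LiveBLAzer B/G FRET substrate was added and fluorescence read 2 h later at room temperature.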

[15] = target: Vitamin D3 receptor (Homo sapiens) (UniProt P11473); assay: qHTS assay to identify small molecule antagonists of the vitamin D receptor (VDR) signaling pathway (AID 743223; active = well fitted inhibition curve with a large enough effect in the signal ratio in the repeat runs, not every such curve was filed as active; the % refers to the signal ratio)
Procedure, shortened: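 After VDR-bla cells are plated and left 4 h at 37C, DMSO-dissolved compounds and 3 nM (final) calcitriol agonist are added. Incubation continues 16 h at 37C; FRET beta-lactamase substrate then develops 2 h at room temperature.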

[16] = qHTS assay to identify small molecule agonists of the vitamin D receptor (VDR) signaling pathway - cell viability counter screen (AID 743224); also: series mostly up to about 63 µM; nearly all actives have a fitted effect of over 50% in size
Procedure, shortened: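 In parallel with the bla FRET readout, cytotoxicity toward VDR-bla cells after 16 h compound exposure was assessed by CellTiter-Glo, with luminescence recorded after a 30 min room-temperature incubation.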

[17] = target: Peroxisome proliferator-activated receptor gamma (Homo sapiens) (UniProt P37231); assay: qHTS assay to identify small molecule antagonists of the peroxisome proliferator-activated receptor gamma (PPARg) signaling pathway (AID 743191; calls by dose curve; also: series mostly up to about 63 µM; nearly all actives have a fitted effect of over 30% in size)
Procedure, shortened: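 GeneBLAzer PPARg UAS-bla HEK293H cells, 5 h post-plating, exposed to compounds 17 h at 37C. LiveBLAzer B/G FRET substrate added for 1 h at room temperature; beta-lactamase reporter read by fluorescence intensity.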

[18] = qHTS assay for small molecule agonists of the antioxidant response element (ARE) signaling pathway (AID 743202; active = well fitted activation curve with a large enough effect in the signal ratio in the repeat runs, not every such curve was filed as active; the % refers to the signal ratio; also: potency is read from the fitted curve at half-maximal effect)
Procedure, shortened: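 HepG2 ARE-bla cells; 16 h treatment at 37 C; FRET-based beta-lactamase fluorescence read after 2 h substrate incubation at room temperature.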

[19] = qHTS assay to identify small molecule that activate the aryl hydrocarbon receptor (AhR) signaling pathway - cell viability counter screen (AID 743086);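 also: HepG2 liver cells carrying the AhR DRE luciferase reporter; series mostly up to about 70 µM; nearly all actives have a fitted effect of over 45% in size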
Procedure, shortened: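 HepG2-AhR-luc (HG2L7.5c1) cells, 4000/well, treated 24 h at 37 C with compound; viability measured as CellTiter-Fluor fluorescence after 30 min in the same wells as the luciferase read.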

Measured: Potency

Oc1cc(O)c(Cl)cc1Cl
inactive: [1] | [2] | [3] | [4] | [6] | [7] | [8] | [9] | [10] | [11] | [12] | [13] | [14] | [15] | [16]
active: [5] 50.2 µM

CN1Cc2cc(C(=O)N3CCC(C4CCNCC4)CC3)ccc2N[C@@H](CC(=O)O)C1=O
inactive: [2] | [3] | [4] | [6] | [7] | [8] | [11] | [13] | [16]

Cn1c(=O)c2c(ncn2CC(=O)O)n(C)c1=O
inactive: [17] | [2] | [18] | [3] | [4] | [6] | [8] | [11] | [13] | [14] | [15] | [16]

CCOC(=O)N1CCC(n2c(=O)[nH]c3cc(Cl)ccc32)CC1
inactive: [17] | [2] | [3] | [4] | [5] | [6] | [8] | [11] | [13] | [15] | [16]
active: [18] 6.68 µM

C/C(=N/NC(=O)c1ccncc1)C(=O)O
inactive: [17] | [18] | [3] | [4] | [5] | [6] | [7] | [8] | [11] | [13] | [14] | [15] | [16]

NC(=O)Cn1c(=O)cc(CCN2CCN(c3nccc4sccc34)CC2)c2ccc(F)cc21
inactive: [1] | [2] | [18] | [3] | [4] | [5] | [6] | [8] | [9] | [11] | [12] | [13] | [15] | [16]

COC(=O)c1cc(S(N)(=O)=O)ccc1OC
inactive: [17] | [2] | [18] | [3] | [4] | [5] | [6] | [8] | [10] | [11] | [12] | [13] | [14] | [15] | [16]

CCOC(=O)C(C)Oc1ccc(Oc2nc3ccc(Cl)cc3o2)cc1 (configuration not stated)
inactive: [1] | [2] | [3] | [4] | [5] | [6] | [7] | [8] | [9] | [10] | [11] | [12] | [13] | [14] | [16]

c1cc[c]([Bi]([c]2ccccc2)[c]2ccccc2)cc1
inactive: [19] | [2] | [3] | [4] | [6] | [7] | [8] | [11] | [13] | [14] | [16]

CC[C@H](NC(=O)c1cc(F)ccc1NS(=O)(=O)c1cccc2cccnc12)c1ccccc1
inactive: [19] | [2] | [3] | [4] | [5] | [6] | [7] | [11] | [12] | [13] | [15] | [16]

CCCC(=O)O[C@]1(C(=O)COC(=O)CC)CC[C@H]2[C@@H]3CCC4=CC(=O)CC[C@]4(C)[C@H]3[C@@H](O)C[C@@]21C
inactive: [1] | [2] | [18] | [3] | [4] | [6] | [7] | [8] | [9] | [10] | [12] | [13] | [14] | [15] | [16]

C=CCNc1nc(NCC=C)nc(N2CCN(C(c3ccc(F)cc3)c3ccc(F)cc3)CC2)n1
inactive: [2] | [4] | [5] | [6] | [7] | [8] | [9] | [10] | [12] | [13] | [14] | [15] | [16]
